# Hits are enriched below; roughly 6.5% of the tested compounds scored in any of these assays.
# Marburg entry inh: Marburg virus entry inhibition; Marburg virus pseudotyped entry inhibition, cell reporter; Potency, µM (doses to about 37.8 µM), most hits filed as inhibitors; hit rate 1.8% among 300,000; AID 540276; calls by dose curve; tested in HEK293 cells
# Vaccinia mCherry: vaccinia inhibition (mCherry reporter); Vaccinia virus mCherry reporter infection, fluorescence; Potency, µM (highest dose often 36.5 µM), most hits filed as inhibitors; hit rate 0.63% among 310,000; AID 720579; calls by dose curve; tested in A549 cells; also: nearly all actives have a fitted effect of over 35% in size
# HCMV inh: blocks human cytomegalovirus replication; activity change, negative = inhibition, % at 57.5 µM; AID 1259415; hit rate 4.5% among 410,000; HFF cells, HCMV-luciferase reporter, 72 h; active compounds read low; in the data active = activity change below about -60%; inconclusive = no clear call, values can overlap the other calls; inactive = above about -39%
#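 Two-dose cell screen: HFF monolayers treated with compounds and infected with luciferase-expressing HCMV at 1 PFU/cell, 72 h at 37C, then lysed for luciferase measurement.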
# FMDV antiviral: blocks foot and mouth disease virus | Potency, µM (top dose mostly 57.9 µM), usual class: inhibitors | FMDV antiviral cell-based qHTS | hit rate 1.2% among 410,000; calls by dose curve; tested in HEK293T cells; also: read-out not given here; nearly all actives have a fitted effect of over 45% in size
# Vaccinia Venus: inhibitors of vaccinia virus (Venus reporter) | hit rate 0.46% among 330,000 | Potency, µM (highest dose often 36.5 µM), actives largely listed as inhibitors | Vaccinia virus Venus reporter expression, fluorescence | AID 720580; calls by dose curve; tested in A549 cells; also: nearly all actives have a fitted effect of over 30% in size
# LASV entry inh: Lassa virus entry inhibition; Potency, µM (series often up to 37.9 µM), usual class: inhibitors; AID 540256; Lassa virus pseudotype entry inhibition, cell reporter; hit rate 1.2% among 300,000; calls by dose curve; tested in HEK293 cells; also: nearly all actives have a fitted effect of over 50% in size
# Numbers stand for hits; – = inactive; ? = inconclusive; · = not tested or not shown; [ ] = dose if it differs, or a comment.
SMILES,Marburg entry inh,Vaccinia mCherry,HCMV inh,FMDV antiviral,Vaccinia Venus,LASV entry inh
O=C(N/N=C/c1cc2ccccc2nc1Cl)[C@H]1C[C@@H]1c1ccccc1,?,–,–,–,–,0.366µM
COc1ccccc1/C=C/C=N/n1c(-c2ccc(C)cc2)n[nH]c1=S,?,–,–,–,–,3.7µM
N#C[C@@H](C(=O)NC1CCCCC1)c1nc2ccccc2nc1N1CCN(c2ccccc2F)CC1,–,·,·,·,·,·
COc1ccc2c(c1)CCc1c(C(=O)Nc3c(C)nn(Cc4ccc(Cl)cc4)c3C)noc1-2,–,–[7.34 µM],-79,–,–[7.34 µM],–
COc1cccc(NC(=O)Cn2c3ccc(F)cc3c3nc4n(c(=O)c32)CCCS4)c1,?,–,-61,–,–,?
CN(C)c1ccc(C(I)C(I)c2ccnc3ccccc23)cc1 (centres undefined),·,–,·,·,–,·
CC(CCc1ccccc1)NC(=O)COC(=O)c1ccc([N+](=O)[O-])cc1 (centres undefined),–,?,–,–,–,–
Cc1cc(NCCCn2ccnc2)n2nc(C)c(-c3ccccc3)c2n1,–,·,–,–,·,–
O=S(=O)(c1ccccc1Cl)N1CCN(c2nc(-c3cccs3)nc3ccccc23)CC1,·,–,·,·,–,·
CC1c2ccccc2SC(CCCN(C)C)c2ccccc21 (centres undefined),5.2µM,–,-61,?,–,?
COc1cc(/C=C/c2ccc3cccc(OC)c3n2)c(O)c([N+](=O)[O-])c1,·,·,–,–,·,·
CC(=O)OCOC(c1ccc2ccccc2c1)P(=O)(OCOC(C)=O)OCOC(C)=O (centres undefined),·,–,·,–,–,·
Cc1ccc(-c2nnc(NC(=O)CCS(=O)(=O)c3ccc(F)cc3)o2)c(C)c1,?,–,–,–,–,–
COc1ccc(CC2=CC(=O)c3ccccc3C2=O)cc1,·,·,-97,?,·,·
COC(=O)c1ccccc1NC(=O)Cn1c(=O)n(CCCC(=O)NCc2ccccc2Cl)c(=O)c2ccccc21,–,–,–,–,–,–
O=C(NC1CCCC1)c1ccc2c(=O)n(Cc3ccccc3)c(SCc3cccc([N+](=O)[O-])c3)nc2c1,·,–,?,–,–,–
COc1cccc(-n2c(C)nc3c(cnn3-c3ccc(C)c(C)c3)c2=O)c1,?,–,–,–,–,–
COc1ccc2nc(NC(=O)c3nc(SCc4cccc(C)c4)ncc3Cl)sc2c1,–,?,–,–,?,–
O=C(N/N=C/c1cc([N+](=O)[O-])ccc1O)c1c[nH]c2ccccc12,·,?,–,–,–,·
O=C(COc1ccccc1)c1cn(Cc2ccccc2)c2ccccc12,?,–,-63,–,–,–
COc1cccc(/C=N/NC(=O)c2cc(-c3cccn3C)n[nH]2)c1O,8.91µM,3.98µM,?,–,?,2.24µM
CCOC(=O)[C@H]1[C@H]2COc3ccc(Cl)cc3[C@@H]2N2C(=O)CN(Cc3ccc(Cl)cc3)C(=O)[C@@]12C,·,–,-99,?,–,·
Cc1ccc(S(=O)(=O)N2CCN(CCNC(=O)C(=O)Nc3ccc(F)cc3)CC2)cc1,?,–,-67,–,–,–
COc1ccc(-c2cnc(SCC(=O)Nc3nc(C(C)(C)C)cs3)n2Cc2ccco2)cc1,?,·,–,?,–,13µM
COc1cc(-c2cc(C(=O)Nc3ccc(S(N)(=O)=O)cc3)c3ccccc3n2)cc(OC)c1OC,–,–,–,–,–,?
SMILES,Marburg entry inh,Vaccinia mCherry,HCMV inh,FMDV antiviral,Vaccinia Venus,LASV entry inh
COC(=O)[C@@](NC(C)=O)(Nc1ccccn1)C(F)(F)F,–,·,·,·,·,·
N#CCCn1cc(CNCc2cccnc2)c(-c2ccccc2)n1,·,–,·,·,–,·
CC(C)c1nn2c(=O)cc(COC(=O)c3ccccc3NC(=O)c3cccc(Cl)c3)nc2s1,·,–,–,8.9µM,–,–
O=C(CCCN1C(=O)c2ccccc2C1=O)NCc1ccco1,–,·,–,–,–,–
CCc1ccc(NC(=O)CSc2nc3ccccc3c(=O)n2CCNC(C)=O)cc1,·,–,–,–,–,–
COc1cc(CO)ccc1OCc1nnnn1-c1ccc(C)cc1,–,·,-63.4,–,·,–
Cc1cc(O)cc2c1C1CCC3(C)C(O)CCC3C1C=C2 (centres undefined),–,4.47µM,–,–,?,–
Cc1cccc2sc(NC(=O)C3CCN(C(=O)c4ccco4)CC3)nc12,?,–,–,–,–,7.94µM
CCOc1ccc(CCNC(=O)c2cnc3sc(N4CCCCCC4)nn3c2=O)cc1,·,–,–,?,?,?
Cc1cccc(CN2C(=O)c3ccccc3S(=O)(=O)c3ccc(C(=O)N4CCCC4)cc32)c1,–,–,–,–,–,?
c1cncc(-c2nc(NCC3CCCO3)c3ccccc3n2)c1 (centres undefined),?,–,·,–,–,?
O=C(Nc1ncccn1)c1cc(-c2ccc(F)cc2)nc2ccccc12,–,–,–,32µM,–,–
CSc1cccc(NS(=O)(=O)c2ccc(C(C)=O)cc2)c1,?,–,-67.6,–,–,?
CCOC(=O)C1CCN(c2nc3c(S(=O)(=O)c4ccccc4)nnn3c3ccc(Cl)cc23)CC1,–,–,–,–,–,·
COc1ccc(-c2nccc3[nH]nc(-c4ccccc4)c23)cc1,·,·,–,·,·,·
Cc1ccc2oc(/N=C(\N)NC(=O)C(C)(C)C)nc2c1,?,–,-90,35µM,–,?
O=C(NC1CCN(S(=O)(=O)c2cccc(F)c2)CC1)c1cccc(F)c1,·,·,–,–,·,·
O[N+]1=CC=CCC1=S.On1ccccc1=S.[Zn],·,?,·,8.9µM,?,·
Clc1ccc(-c2csc(N/N=C/c3cccnc3)n2)c(Cl)c1,?,–,-63,–,–,7.3µM
Cc1ccc(C)c(Nc2nc3nonc3nc2Nc2cccc(C)c2C)c1,?,–,-101,?,?,?
CCN1C/C(=C/c2ccc(OC)c(O)c2)C(=O)/C(=C/c2ccc(OC)c(O)c2)C1,·,?,-103,–,?,·
S=c1[nH]nc(COc2ccccc2)n1/N=C/c1c(Cl)cccc1Cl,·,·,-103,–,·,·
O=C(CCCn1c(=O)c2cccn2c2cccnc21)Nc1ccccc1C(F)(F)F,·,–,?,–,–,–
Cc1ccccc1NC(=O)CSC1=C(C#N)C(c2ccsc2)CC(=O)N1 (centres undefined),?,·,-62.3,–,?,–
CC[C@@H](C)[C@H](CN[C@H](CNC)C(C)C)NC[C@@H](C)c1ccc(CC(C)C)cc1,·,?,-78.1,?,?,·
SMILES,Marburg entry inh,Vaccinia mCherry,HCMV inh,FMDV antiviral,Vaccinia Venus,LASV entry inh
CC(C)OC(=O)c1ccc(NC(=O)c2ccccc2)cc1,?,–,–,–,–,?
CN(NC(=O)C(C)(C)C)c1nc(-c2ccccc2)nnc1C(F)(F)F,–,–,-63,–,–,–
CCN1CCN(C(=S)Nc2ccc3nc(N4CCN(CC)CC4)cc(C)c3c2)CC1,?,–,–,–,–,?
O=C(Nc1cccc([N+](=O)[O-])c1)c1cc2ccccc2cc1O,·,?,-101,–,?,·
CC1=C(C(=O)Nc2ccccc2)C(c2ccc(Cl)cc2)n2c(s/c(=C/c3cccc(OCC(=O)O)c3)c2=O)=N1 (centres undefined),–,–,-68,–,–,–
CC(=O)Nc1ccc(S(=O)(=O)NCCC(=O)N2CCN(C(c3ccccc3)c3ccccc3)CC2)cc1,–,–,?,?,–,0.316µM
